# Measurements: PubChem BioAssay
# The source made the active and inactive calls.
# How the values were obtained:
# [1] = tested on: PRMT1 (protein arginine N-methyltransferase 1); test: PRMT1 binders on small-molecule microarrays, primary screen, biochemical, small-molecule microarray, 635 nm fluorescence (AID 1088); details: small-molecule microarray binding, higher = more signal;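 further: binding of Prmt1 protein to compounds spotted on small-molecule microarray slides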
# [2] = yeast growth modulation, basal conditions, primary screen, YJM789 clinical isolate, OD600, 24 h (AID 1089);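 further: growth of clinical yeast isolate S. cerevisiae YJM 789 seeded 1000 cells per well; test concentration not given here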; details: S. cerevisiae YJM789 growth, higher = more signal, called active from +8 up or from −8 down
# [3] = fission yeast growth modulation, primary screen, strain 972, OD600, 24 h, no modulator (AID 1090);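 further: basal condition with compound alone and no growth modifier present; test concentration not given here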; details: S. pombe 972 growth, higher = more signal, called active from +8 up or from −8 down
# [4] = S. cerevisiae growth modulation with rapamycin, primary screen, strain BY4716, OD600, 96 h (AID 1091); details: higher = more signal, called active from +8 up or from −8 down; further: test concentration not given here
# [5] = molecular target: Torsin-1A-interacting protein 2 (Homo sapiens) (UniProt Q8NFQ8); test: LULL1 binders on small-molecule microarray, primary screen, cell lysate, human LULL1 lysate, 635/667 nm fluorescence (AID 1092); details: hLULL1 lysate binding, 635 nm fluorescence, higher = more signal;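 further: probe is lysate of COS7 cells overexpressing human LULL1; score merges per-feature 667 nm fluorescence with signal-to-noise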
# [6] = E. coli growth modulation, two-sided OD650, primary screen, E. coli filamentation project, strain DRC41, 24 h (AID 1093); details: OD650, 24 h, higher = more signal, called active from +8 up or from −8 down;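 further: MC1000 strain lacking acrAB efflux and sulA so SOS filamentation is blocked; test concentration not given here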
# [7] = small-molecule microarray binders of probe aLefty2, primary screen, biochemical, biotinylated probe, 635/667 nm fluorescence (AID 1094); details: higher = more signal;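 further: score merges spot fluorescence near 667 nm with spot signal-to-noise ratio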
# [8] = tested on: Noggin (protein binding on small-molecule microarray); test: Noggin binders on small-molecule microarray, primary screen, biochemical, 635/667 nm fluorescence (AID 1095); details: 635 nm fluorescence, higher = more signal;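 further: score merges 667 nm feature fluorescence with signal to noise over triplicate slides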
# [9] = molecular target: Neurogenic locus notch homolog protein 3 (Homo sapiens) (UniProt Q9UM47); test: NOTCH3 binders on small-molecule microarray, primary screen, biochemical, 635/667 nm fluorescence (AID 1096); details: NOTCH3 binding, 635 nm fluorescence, higher = more signal
# [10] = small-molecule microarray binders of probe aEGFR, primary screen, biochemical, biotinylated probe, 635/667 nm fluorescence (AID 1097); details: higher = more signal;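 further: probe is a biotinylated anti-EGFR antibody binding compounds printed on slides; score combines fluorescence near 667 nm and signal to noise of each spot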
# Sequence of Torsin-1A-interacting protein 2 (Homo sapiens) (Q8NFQ8 whole entry, looked up): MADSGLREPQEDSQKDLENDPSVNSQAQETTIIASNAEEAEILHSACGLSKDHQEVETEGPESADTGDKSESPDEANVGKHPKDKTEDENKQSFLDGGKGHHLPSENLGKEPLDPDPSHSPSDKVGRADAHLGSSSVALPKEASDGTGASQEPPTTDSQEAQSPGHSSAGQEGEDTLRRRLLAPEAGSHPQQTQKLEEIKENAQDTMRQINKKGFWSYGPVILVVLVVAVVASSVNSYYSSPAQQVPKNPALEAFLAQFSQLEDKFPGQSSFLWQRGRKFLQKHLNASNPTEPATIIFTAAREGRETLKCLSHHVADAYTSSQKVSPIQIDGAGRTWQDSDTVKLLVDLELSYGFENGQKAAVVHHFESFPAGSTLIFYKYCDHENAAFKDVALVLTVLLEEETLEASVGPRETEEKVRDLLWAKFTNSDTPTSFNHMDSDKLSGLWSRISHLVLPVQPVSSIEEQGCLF
# Sequence of Neurogenic locus notch homolog protein 3 (Homo sapiens) (Q9UM47 whole entry, looked up): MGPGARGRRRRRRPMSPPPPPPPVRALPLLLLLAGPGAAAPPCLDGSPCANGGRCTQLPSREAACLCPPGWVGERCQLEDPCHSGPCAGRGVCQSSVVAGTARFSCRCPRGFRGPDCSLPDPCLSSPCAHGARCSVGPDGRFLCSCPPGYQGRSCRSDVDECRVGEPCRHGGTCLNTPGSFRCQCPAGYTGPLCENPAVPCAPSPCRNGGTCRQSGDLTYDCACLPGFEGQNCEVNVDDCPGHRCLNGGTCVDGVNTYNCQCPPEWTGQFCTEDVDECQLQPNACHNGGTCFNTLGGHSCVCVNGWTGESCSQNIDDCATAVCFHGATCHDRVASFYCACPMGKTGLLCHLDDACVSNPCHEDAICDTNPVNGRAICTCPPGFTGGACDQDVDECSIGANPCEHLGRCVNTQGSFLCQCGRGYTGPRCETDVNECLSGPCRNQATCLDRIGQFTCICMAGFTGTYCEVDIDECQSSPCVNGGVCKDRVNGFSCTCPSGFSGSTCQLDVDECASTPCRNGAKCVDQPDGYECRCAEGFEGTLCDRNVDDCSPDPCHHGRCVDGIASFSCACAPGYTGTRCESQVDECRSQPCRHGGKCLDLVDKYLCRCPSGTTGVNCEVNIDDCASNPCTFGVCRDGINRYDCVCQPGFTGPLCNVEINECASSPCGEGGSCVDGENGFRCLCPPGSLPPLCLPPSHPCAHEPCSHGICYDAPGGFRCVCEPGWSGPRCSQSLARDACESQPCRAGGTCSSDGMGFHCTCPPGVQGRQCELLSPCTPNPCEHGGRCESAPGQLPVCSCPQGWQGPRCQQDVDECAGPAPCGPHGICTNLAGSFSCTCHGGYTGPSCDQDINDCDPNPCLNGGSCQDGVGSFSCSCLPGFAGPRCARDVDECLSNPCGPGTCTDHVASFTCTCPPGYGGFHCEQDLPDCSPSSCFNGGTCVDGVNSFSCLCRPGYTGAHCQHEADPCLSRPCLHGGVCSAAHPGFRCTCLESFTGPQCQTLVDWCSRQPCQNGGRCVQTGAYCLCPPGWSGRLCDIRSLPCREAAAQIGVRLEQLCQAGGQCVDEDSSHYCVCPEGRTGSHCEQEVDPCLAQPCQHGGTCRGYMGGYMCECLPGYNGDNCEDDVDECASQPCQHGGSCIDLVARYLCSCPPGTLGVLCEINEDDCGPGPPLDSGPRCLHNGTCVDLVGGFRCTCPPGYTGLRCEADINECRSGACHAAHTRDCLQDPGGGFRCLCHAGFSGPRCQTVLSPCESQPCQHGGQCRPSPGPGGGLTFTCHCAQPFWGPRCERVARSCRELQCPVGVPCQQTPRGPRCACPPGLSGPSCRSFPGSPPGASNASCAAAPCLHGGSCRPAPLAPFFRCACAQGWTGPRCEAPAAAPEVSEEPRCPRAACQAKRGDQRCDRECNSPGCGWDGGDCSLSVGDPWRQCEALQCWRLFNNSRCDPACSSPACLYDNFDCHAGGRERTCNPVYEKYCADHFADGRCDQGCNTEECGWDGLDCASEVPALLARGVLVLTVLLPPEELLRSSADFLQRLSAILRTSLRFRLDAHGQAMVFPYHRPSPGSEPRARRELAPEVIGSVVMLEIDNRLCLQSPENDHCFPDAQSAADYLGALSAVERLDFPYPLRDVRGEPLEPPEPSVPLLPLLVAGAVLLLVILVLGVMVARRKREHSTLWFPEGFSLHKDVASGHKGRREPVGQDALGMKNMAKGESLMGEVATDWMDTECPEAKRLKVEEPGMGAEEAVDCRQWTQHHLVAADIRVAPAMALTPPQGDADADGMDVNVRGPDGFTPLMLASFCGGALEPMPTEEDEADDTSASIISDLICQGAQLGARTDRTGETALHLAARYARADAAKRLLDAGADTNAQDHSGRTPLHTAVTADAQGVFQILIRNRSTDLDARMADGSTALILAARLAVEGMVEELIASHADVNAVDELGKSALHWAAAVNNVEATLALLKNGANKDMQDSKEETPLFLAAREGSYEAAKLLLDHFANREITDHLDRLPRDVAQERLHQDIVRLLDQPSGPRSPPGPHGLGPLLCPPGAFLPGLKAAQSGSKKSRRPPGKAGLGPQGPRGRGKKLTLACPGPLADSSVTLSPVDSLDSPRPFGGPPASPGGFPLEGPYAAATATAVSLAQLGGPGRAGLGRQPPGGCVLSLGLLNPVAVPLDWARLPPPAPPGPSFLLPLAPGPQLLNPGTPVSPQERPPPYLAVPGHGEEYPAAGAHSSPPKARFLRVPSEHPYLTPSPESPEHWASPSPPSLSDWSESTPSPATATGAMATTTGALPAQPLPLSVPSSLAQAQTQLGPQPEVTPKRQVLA
Structure (SMILES),composite z-score [1],z-score [2],z-score [3],z-score [4],composite z-score [5],z-score [6],composite z-score [7],composite z-score [8],composite z-score [9],composite z-score [10]
COC(=O)C1=CCC(c2cccc(Cl)c2)O1 (stereo not given),0.0357,-1.6 (inactive),-1.54 (inactive),4.34 (inactive),1.82,-0.215 (inactive),-0.043,-0.485,-0.223,-0.106
COc1ccc(O[C@H]2C=C[C@@H](c3ccccc3)O[C@@H]2COC(=O)CCC(C)=NOC(C)CN2CCCCc3nc(C)c(C)cc32)cc1 (stereo not given in full),-0.285,-0.258 (inactive),-1.87 (inactive),-0.889 (inactive),0.283,1.14 (inactive),-0.0769,0.294,-1.33,-0.0614
C=C(/C(=C/C[C@H](OC(=O)c1ccncc1)c1ccc(OCCO)cc1)c1cnc2ccccc2c1)C(C)C,1.55,-0.442 (inactive),-1.82 (inactive),0.706 (inactive),1.12,-0.13 (inactive),-0.0985,1.48,1.03,-0.0251
C[C@@H]1C=CCC(=O)OC[C@H](C)C(=O)OC[C@H]2O[C@H]1C=C[C@H]2O,0.047,1.1 (inactive),-2.02 (inactive),0.614 (inactive),0.429,0.0861 (inactive),-0.18,1.31,0.272,-0.0039
CCCCCN1CC=CC23O[C@@H]4C=CCOC(=O)[C@@H]4[C@H]2C(=O)N(C(CO)C(C)C)[C@@H]3C1=O (stereo not given in full),-0.266,0.403 (inactive),0.195 (inactive),0.972 (inactive),-1.52,0.869 (inactive),-0.166,-0.433,0.247,-0.234
CC(=O)C[C@H](O)[C@@H](NC(=O)OC(C)(C)C)C(C)C,-0.402,-0.498 (inactive),-0.644 (inactive),0.0836 (inactive),-1.18,-0.972 (inactive),-0.214,-0.198,-0.0052,-0.171
CCOC(=O)C1=CC[C@H]2C(=O)N(CC)C(=O)[C@@H]12,0.863,-0.348 (inactive),1.77 (inactive),0.816 (inactive),1.08,-0.233 (inactive),-0.181,0.344,1,0.125
CCCC[C@@H](O)C1=C(C)C[C@H]2C(=O)N(Cc3ccccc3)C(=O)[C@H]2[C@H]1CO,0.18,-0.812 (inactive),-2.19 (inactive),0.0211 (inactive),-0.463,0.706 (inactive),-0.0998,0.283,0.15,-0.159
COC(=O)CC=C[C@@H](C)[C@@H](C=NO[C@@H](C)c1cc(-c2c(C)cc(C)cc2C)no1)OC,-1.43,-0.0365 (inactive),-0.875 (inactive),0.599 (inactive),-1.2,-0.622 (inactive),-0.047,-0.119,-0.75,-0.419
COC(=O)CC=C[C@H](C)[C@H](CO)NS(=O)(=O)c1ccc(C)cc1,0.562,-0.0524 (inactive),-0.256 (inactive),-0.142 (inactive),0.368,-0.518 (inactive),-0.243,0.504,0.506,-0.0953
CC(C)NC(=O)[C@@]1(c2ccc([N+](=O)[O-])cc2)CC(=O)N(CC23CC4CC(CC(C4)C2)C3)[C@@H]1c1ccc(CO)cc1I,1.52,0.151 (inactive),0.168 (inactive),5.83 (inactive),2.53,-0.525 (inactive),0.448,0.176,0.341,0.0743
O=C1[C@H]2[C@H]3[C@H](O)[C@H](O)CC(=NO[C@@H]4O[C@H](CO)[C@@H](O)[C@H](O)[C@H]4O)[C@H]3CC[C@H]2C(=O)N1Cc1ccc2c(c1)OCO2,0.661,0.827 (inactive),0.918 (inactive),-0.297 (inactive),2.14,0.529 (inactive),0.0835,-0.246,-0.133,-0.17
CCCNC(=O)OC[C@H]1O[C@H](CCON=C2[C@H]3CCn4c(=O)n(-c5ccccc5)c(=O)n4[C@H]3[C@H](O)[C@@H]3O[C@H]23)C=C[C@@H]1Oc1ccc(OC)cc1,0.615,-0.285 (inactive),0.0063 (inactive),-0.0824 (inactive),0.507,0.317 (inactive),-0.234,0.388,0.242,-0.253
O=C(NN=C1C[C@@H](O)[C@@H](O)[C@@H]2[C@@H]3C(=O)N(c4cccc(Oc5ccccc5)c4)C(=O)[C@@H]3CC[C@@H]12)OCc1ccccc1,0.633,0.909 (inactive),0.588 (inactive),0.281 (inactive),1.46,0.108 (inactive),-0.0345,0.635,0.0096,-0.124
CO[C@@H]1COC(=O)[C@H](C)NC(=O)[C@@H](C)COC(=O)CCC[C@H]1C,1.27,-0.11 (inactive),0.381 (inactive),-1.14 (inactive),2.11,-0.183 (inactive),-0.179,0.209,-0.0217,0.136
COCCOC(=O)N1C(=O)[C@@]2(c3cc(C#CCNC(N)=O)ccc31)[C@H](c1ccccc1OCCO)N1[C@H](c3ccccc3)[C@H](c3ccccc3)OC(=O)[C@H]1[C@@H]2C(=O)N1CCN(c2ncccn2)CC1,1.44,-0.0197 (inactive),2.11 (inactive),3.85 (inactive),2.22,0.961 (inactive),0.065,0.43,0.572,-0.0271
O=C(CS)NCCCCCNC(=O)[C@H]1C[C@H]2C(=O)N3CCC[C@H]3C(=O)N2[C@H]1c1cccc(OCCO)c1,1.53,0.436 (inactive),-0.723 (inactive),-0.173 (inactive),2.7,0.146 (inactive),0.0124,1.76,1.1,-0.0025
O=C1[C@H]2[C@H]3[C@H](O)[C@H](O)CC(=NO[C@@H]4O[C@H](CO)[C@@H](O)[C@H](O)[C@H]4O)[C@@H]3CC[C@H]2C(=O)N1Cc1ccc2c(c1)OCO2,0.843,-0.0622 (inactive),0.374 (inactive),0.35 (inactive),1.55,-0.244 (inactive),-0.0991,0.388,0.786,-0.0007
[N-]=[N+]=NCc1ccccc1C[C@]1(C(=O)NCc2ccccc2)N=C(c2ccc(OCCCO)cc2)O[C@H]1c1ccccc1N=[N+]=[N-],1.26,0.228 (inactive),1 (inactive),6.01 (inactive),3.17,0.368 (inactive),0.284,0.179,0.755,0.464
CC(C)(C)N1C(=O)[C@H]2[C@H]3[C@H](O)[C@H](O)CC(=NO[C@@H]4O[C@H](CO)[C@@H](O)[C@H](O)[C@H]4O)[C@@H]3CC[C@H]2C1=O,1.49,-0.233 (inactive),-0.113 (inactive),-1.47 (inactive),1.97,0.637 (inactive),-0.217,0.564,0.794,-0.0229
C[N+](C)(C)CCCCCCNC(=O)[C@@H]1C[C@@H]2C(=O)N3CCC[C@H]3C(=O)N2[C@@H]1c1cccc(OCCO)c1,1.44,-1.6 (inactive),-0.0376 (inactive),-1.06 (inactive),3.14,0.784 (inactive),-0.0898,1.88,0.245,-0.0967
CN(C)CCCNC(=O)[C@@H]1c2ccccc2C(=O)N(Cc2ccccc2)[C@H]1c1ccc(CO)cc1,0.0881,0.115 (inactive),-0.699 (inactive),-0.848 (inactive),0.282,0.442 (inactive),0.555,-0.848,-1.21,0.259
CCOC(=O)[C@H](Cc1ccccc1)NC(=O)CCC1CC(OC(=O)NCc2ccc3c(c2)OCO3)CC2(CCCC(COC(=O)NCc3cccc(C(F)(F)F)c3)O2)O1 (stereo not given in full),1.35,-0.594 (inactive),0.926 (inactive),0.287 (inactive),0.735,-1.29 (inactive),-0.0383,0.606,1.11,0.0293
CN(C)C(=O)[C@@]1(Cc2ccccc2)N=C(c2ccc(OCCCO)cc2)O[C@H]1c1ccccc1CN=[N+]=[N-],1.56,-1.88 (inactive),-0.31 (inactive),0.477 (inactive),3.17,0.73 (inactive),0.578,0.801,0.969,0.361
COC(=O)[C@H](C)NC(=O)CCC1CC(OC(=O)NCCc2ccc(F)cc2)CC2(CCCC(COC(=O)NCCc3ccc(Cl)cc3)O2)O1 (stereo not given in full),1.24,0.86 (inactive),0.812 (inactive),1.2 (inactive),2.39,0.126 (inactive),-0.0237,0.244,1.12,-0.0989
CC(C)(C)OC(=O)CC[C@]1(C(=O)NCc2ccccc2)N=C(c2ccc(OCCCO)cc2)O[C@H]1c1ccccc1,1.55,-0.105 (inactive),0.851 (inactive),1.64 (inactive),3.71,0.0596 (inactive),-0.0354,0.798,0.97,-0.123
